Results as given in PubChem BioAssay AID1347074 (Center for Chemical Genomics, University of Michigan, 2019).
About 2,800 (6%) of roughly 47,000 compounds were called active. Rule as the data show it: active = z-score above about 3 (passing the limit was not always enough); inactive = the rest. The list comes from a sample in which actives are over-represented; it also holds similar structures and randomly drawn compounds.

These molecules were tested against Endoribonuclease Dicer (Homo sapiens) (UniProt Q9UPY3) (assay: inhibitors of Dicer pre-microRNA processing, primary screen, biochemical, cat-ELCCA, chemiluminescence (AID 1347074;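 also: plate controls were vehicle for no effect and no enzyme for full effect; higher signal means more uncleaved substrate so more Dicer inhibition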)). Conditions: cat-ELCCA pre-miR-21 Dicer processing, at 25 µM, active compounds read high.
Chain of Endoribonuclease Dicer (Homo sapiens) (Q9UPY3 whole entry, looked up): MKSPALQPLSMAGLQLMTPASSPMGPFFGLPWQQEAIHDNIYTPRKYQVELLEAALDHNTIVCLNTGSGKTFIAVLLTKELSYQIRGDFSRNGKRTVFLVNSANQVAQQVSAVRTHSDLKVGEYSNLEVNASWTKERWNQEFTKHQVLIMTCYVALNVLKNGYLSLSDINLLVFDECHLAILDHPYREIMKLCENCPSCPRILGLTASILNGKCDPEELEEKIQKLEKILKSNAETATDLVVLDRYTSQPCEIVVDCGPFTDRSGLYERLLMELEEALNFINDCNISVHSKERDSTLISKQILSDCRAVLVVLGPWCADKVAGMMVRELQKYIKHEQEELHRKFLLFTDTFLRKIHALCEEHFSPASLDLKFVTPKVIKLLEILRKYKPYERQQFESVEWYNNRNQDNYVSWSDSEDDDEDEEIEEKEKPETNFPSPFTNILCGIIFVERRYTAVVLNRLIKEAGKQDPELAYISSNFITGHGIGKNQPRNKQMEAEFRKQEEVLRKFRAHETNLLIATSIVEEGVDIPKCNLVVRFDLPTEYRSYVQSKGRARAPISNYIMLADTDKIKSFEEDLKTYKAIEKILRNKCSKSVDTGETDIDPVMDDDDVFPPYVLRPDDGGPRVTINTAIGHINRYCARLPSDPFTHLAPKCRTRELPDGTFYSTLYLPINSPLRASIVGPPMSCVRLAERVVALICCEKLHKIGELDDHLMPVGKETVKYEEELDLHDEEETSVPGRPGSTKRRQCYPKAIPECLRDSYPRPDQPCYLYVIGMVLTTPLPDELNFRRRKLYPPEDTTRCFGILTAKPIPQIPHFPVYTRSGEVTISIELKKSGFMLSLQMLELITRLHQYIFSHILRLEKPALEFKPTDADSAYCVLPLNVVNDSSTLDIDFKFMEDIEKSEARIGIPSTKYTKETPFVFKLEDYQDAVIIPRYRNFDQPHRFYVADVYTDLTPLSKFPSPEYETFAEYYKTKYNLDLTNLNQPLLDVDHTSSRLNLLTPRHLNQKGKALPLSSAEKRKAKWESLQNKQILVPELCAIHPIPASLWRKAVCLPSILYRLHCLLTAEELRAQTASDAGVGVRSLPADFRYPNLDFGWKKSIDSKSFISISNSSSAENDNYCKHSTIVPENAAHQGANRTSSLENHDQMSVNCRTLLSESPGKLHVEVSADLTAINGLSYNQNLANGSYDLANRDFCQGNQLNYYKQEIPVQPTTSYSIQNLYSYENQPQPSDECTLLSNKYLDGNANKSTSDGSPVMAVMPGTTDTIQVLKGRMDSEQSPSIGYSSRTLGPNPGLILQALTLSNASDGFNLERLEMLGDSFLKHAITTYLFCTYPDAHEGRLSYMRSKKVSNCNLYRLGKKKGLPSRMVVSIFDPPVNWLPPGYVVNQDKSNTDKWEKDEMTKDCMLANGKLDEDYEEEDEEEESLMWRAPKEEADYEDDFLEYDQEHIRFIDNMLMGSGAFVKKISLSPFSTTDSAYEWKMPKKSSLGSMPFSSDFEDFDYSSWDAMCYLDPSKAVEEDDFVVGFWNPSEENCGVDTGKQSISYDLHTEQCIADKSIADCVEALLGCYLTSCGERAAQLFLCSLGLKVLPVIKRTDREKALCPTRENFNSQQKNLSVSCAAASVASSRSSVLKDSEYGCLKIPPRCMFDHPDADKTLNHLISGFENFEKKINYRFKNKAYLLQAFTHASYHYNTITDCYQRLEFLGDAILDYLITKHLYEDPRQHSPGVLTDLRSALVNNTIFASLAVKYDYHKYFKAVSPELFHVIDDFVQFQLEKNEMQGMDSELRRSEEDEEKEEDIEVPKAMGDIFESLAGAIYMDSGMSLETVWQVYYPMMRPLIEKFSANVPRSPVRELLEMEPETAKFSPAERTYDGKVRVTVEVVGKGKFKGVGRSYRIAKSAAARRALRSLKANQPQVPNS

Row | SMILES | z-score
1 | COc1ccc(OCCn2cc(C(=O)C3CC3)c3ccccc32)cc1 | 3.94 (active)
2 | Fc1cccc(-c2nn3c(COc4ccccc4)nnc3s2)c1 | 0.92 (inactive)
3 | CCCCc1c(COC)nc(-c2ccc(Cl)cc2)[nH]c1=O | 3.16 (active)
4 | CCOC(=O)C1=C(C)NC2=C(C(=O)c3ccccc32)C1c1ccc(OC(=O)c2ccccc2)cc1 (stereo not given) | -1.18 (inactive)
5 | Cc1cc(Br)ccc1Nc1ncnc(N)n1 | 0.67 (inactive)
6 | Cc1ccc(NC(=O)Nc2cc(-c3ccccc3)nn2C)cc1Cl | 0.04 (inactive)
7 | CCN1/C(=C\C=C\c2scc[n+]2CC)Sc2c1ccc1ccccc21 | -2.64 (inactive)
8 | CCCCCOC(=O)COc1ccc2c(=O)c(Oc3cccc(C)c3)coc2c1 | -1.17 (inactive)
9 | CNC(=O)NC(=O)CSc1ncnc2sc(-c3ccccc3)cc12 | -1.14 (inactive)
10 | COc1cccc(-c2nc(-c3cc4cc(C)ccc4[nH]c3=O)no2)c1 | 0.33 (inactive)
11 | O=C(CC1(O)C(=O)Nc2ccccc21)c1ccc(F)cc1 (stereo not given) | -0.42 (inactive)
12 | O=C(O)CC(CC(=O)Oc1ccccc1N1CCCCC1)c1ccccc1 (stereo not given) | 4.46 (active)
13 | Cc1nc2ccccc2n1C1CC(=O)N(c2ccccc2)C1=O (stereo not given) | 0.3 (inactive)
14 | CCOC(=O)c1c(NC(=O)C2CCCN2S(=O)(=O)c2ccccc2)sc(C)c1C (stereo not given) | 42.8 (inactive)
15 | Cn1c(C(=O)O)ccc1S(=O)(=O)N(Cc1ccccc1)Cc1ccccc1 | -0.36 (inactive)
16 | COc1cccc(-n2[nH]nnc2=S)c1 | 1.1 (inactive)
17 | C=CCOc1ccc(C(=O)N(Cc2ccc(OC)cc2)C2CCS(=O)(=O)C2)cc1 (stereo not given) | 1.67 (inactive)
18 | CN1C(=O)C2(/C(=C(/O)c3ccc(Cl)cc3)C(=O)C(=O)N2CC2CCCO2)c2ccccc21 (stereo not given) | 0.79 (inactive)
19 | Cc1ccc(-c2cn3cc(C)ccc3n2)cc1 | -0.35 (inactive)
20 | O=C1C=C(NNc2ccccc2)CCC1 | 3.26 (active)
21 | CCOC(=O)c1cnn2c1nc(Oc1cc(C(F)(F)F)cc(C(F)(F)F)c1)c1ccccc12 | -0.15 (inactive)
22 | Cc1cc(=O)[nH]c(SCc2cn3cccnc3n2)n1 | 3.69 (active)
23 | NC(=O)C1CCN(C(=O)C2CC(c3ccc(Cl)cc3)=NO2)CC1 (stereo not given) | -1.13 (inactive)
24 | CCOC(=O)/C(C#N)=C/N=C(N/N=C(\C)c1cc2ccccc2o1)SC | -2.01 (inactive)
25 | COc1ccc(-c2c(C)nn3c2N=C(c2ccccc2)CC3c2ccco2)cc1 (stereo not given) | -0.12 (inactive)
26 | CSC(=Nc1cc(C(F)(F)F)cc(C(F)(F)F)c1)N1CCCCC1 | 5.99 (active)
27 | Cc1[nH]c2ccccc2c1C1(O)C(=O)Nc2ccccc21 (stereo not given) | 0.91 (inactive)
28 | COc1ccc(C2N3CC4(C)CN2CC(C)(C3)C4)cc1 (stereo not given) | 1.02 (inactive)
29 | Cc1nc2cc(-n3c(O)c[nH]c3=O)ccc2s1 | 1.96 (inactive)
30 | O=c1[nH]nc(Sc2ncc(Br)cc2[N+](=O)[O-])n1-c1ccc(Cl)cc1 | -0.78 (inactive)
